The campaign covered roughly 150,000 compounds. About 540 (0.36%) showed an effect of 50% or more. The sample holds strong results, similar compounds and a random draw of the others, so the mix is not that of the screen.

The test system of this assay is Plasmodium falciparum. The experiment in a line: Primary screen in NF54 nanoGlo assay, in single point, at 2uM, 72h; a lower Z score goes with more inhibition. It counts as functional, Erythrocyte. The following applies: timepoint 72 hour.
Turning to `COc1c(C)cc(C(=O)[C@H]2CCCN(c3cc(N)ncn3)C2)cc1C`, the “% Inhibition” value is reported as 78% and the Z score is -15.48.

`OC(CNC1CCCNc2ccccc21)c1ccc(Cl)s1` (centres undefined): the “% Inhibition” value was 57% and the Z score is given as -4.74.

On to `C=CCOCC(O)CN(Cc1c(-c2ccccc2)noc1N1CCCCC1C)CC1CCCO1` (centres undefined), for which the “% Inhibition” value was 30% and the Z score turned out to be -0.88.

With `COc1ccc(-c2nc3ccc(C(=O)NC4CCCC(C)C4C)cc3nc2-c2ccc(OC)c(OC)c2)cc1OC` (centres undefined), the “% Inhibition” value is on record as 24% and the Z score came to -2.87.

With `CN1CC2(CCN(Cc3ccccc3OCCc3ccccc3)CC2)CC1=O`, the “% Inhibition” value worked out at 0% and the Z score is recorded as -0.02.

Take `Cc1ccc(S(=O)(=O)c2c(NS(=O)(=O)c3ccccc3)n(CCc3ccccc3)c3nc4ccccc4nc23)cc1`: the “% Inhibition” value turned out to be 99% and the Z score is given as -11.17.

Take `CC1(C)CO[C@@H](CC(=O)N2CCOC3(CCS(=O)(=O)CC3)C2)C1`: the “% Inhibition” value is reported as 0% and the Z score is on record as 0.06.

On to `NC1CCOC(C2CCCCN2S(=O)(=O)c2ccc(C(F)(F)F)s2)C1` (centres undefined), for which the “% Inhibition” value was 4% and the Z score came to -0.63.

`COc1cc(OC)cc(C(=O)Nc2ccc3nc(N4CCC(C)CC4)cc(C)c3c2)c1`: the “% Inhibition” value is given as 58% and the Z score is on record as -3.66.

`Cn1c(=O)c2c(-c3ccc(Cl)cc3)n(-c3cccc4cccc(N)c34)cc2n(C)c1=O`: the “% Inhibition” value worked out at 96% and the Z score is -11.21.

With `Fc1cccnc1N1CCOC2(CCC2)C1`, the “% Inhibition” value was -15% and the Z score stood at 1.72.

As to `Cn1ncc2c1CCCN(c1nccn3nc(C(F)(F)F)cc13)C2`, the “% Inhibition” value is on record as -10% and the Z score was 1.44.

Take `COc1ccc(NC(=O)c2ccc3nn(CC(=O)Nc4ccc(F)cc4)c(=O)n3c2)cc1`: the “% Inhibition” value was determined as -26% and the Z score is 2.29.

As for `COCC1(CNC(=O)CNC(C)=O)CCCC1`, the “% Inhibition” value was -5% and the Z score is recorded as 0.85.

As to `COc1cccc(CCn2ccnc2C(C)C)c1`, the “% Inhibition” value is listed as -4% and the Z score was 0.93.

On to `CC(C)Oc1ccc(-c2cc(C(F)(F)F)n3nc(-c4ccccc4)c(-c4ccccc4)c3n2)cc1`, for which the “% Inhibition” value is on record as -15% and the Z score was determined as 1.87.

Turning to `O=C(NCc1ccc(-n2cncn2)nc1)c1ccncc1`, the “% Inhibition” value is -19% and the Z score is listed as 1.67.

Take `c1ccc2oc(-c3nc(C4CC4)n[nH]3)cc2c1`: the “% Inhibition” value is -12% and the Z score came to 1.37.

As for `CC(C)c1ocnc1C(=O)NC[C@H]1[C@H](c2ccccc2)C1(F)F`, the “% Inhibition” value was -3% and the Z score stood at 0.47.

Turning to `O=C(N[C@@H](Cn1nccn1)c1ccccc1)c1cc(-c2ccccc2)n[nH]1`, the “% Inhibition” value was -4% and the Z score is 0.69.

`COc1cc(C(=O)Nc2scnc2C)cc(OC)c1OC`: the “% Inhibition” value is 45% and the Z score worked out at 0.11.

In the case of `COc1cccc(C(=O)N2CCN(c3cccnc3)C(=O)C2)c1OC`, the “% Inhibition” value amounted to 9% and the Z score was -1.08.

In the case of `COCc1ccc(CNCc2cc3cc(Cl)c(Cl)cc3[nH]2)cc1`, the “% Inhibition” value came to -13% and the Z score is listed as 1.44.

Take `O=C(Nc1[nH]c(=O)ncc1F)c1cc(F)c(F)cc1Br`: the “% Inhibition” value came to 91% and the Z score is on record as -7.85.

As for `Cc1ccc(N2S(=O)(=O)c3ccccc3S2(=O)=O)cc1`, the “% Inhibition” value is given as 4% and the Z score is -0.44.

Consider `N#Cc1ncn(C[C@H]2CCC3(CCCCC3)O2)c1C#N`, for which the “% Inhibition” value is on record as -10% and the Z score was found to be 1.82.

Consider `CCOC[C@@H](O)CN(Cc1c(-c2ccccc2)noc1N1CCC(C)CC1)CC1CC1`, for which the “% Inhibition” value is 35% and the Z score is given as 0.79.

Take `Cc1ccccc1C(=O)Cc1ncc[nH]1`: the “% Inhibition” value is listed as 87% and the Z score is recorded as -5.77.

As to `O=C(NCc1ccco1)Nc1nccs1`, the “% Inhibition” value was 1% and the Z score is recorded as -0.2.

For the compound `Cc1cccc(N2CCO[C@@H](CF)C2)n1`, the “% Inhibition” value worked out at 5% and the Z score is listed as -0.46.

Turning to `CC[C@H](C)N(CC(=O)N(CCOC)Cc1cccn1Cc1ccccc1)C(=O)c1ccco1`, the “% Inhibition” value was -8% and the Z score is on record as 1.33.

Regarding `CCc1ccc(CN2CCC[C@H](c3ncc[nH]3)C2)nc1`, the “% Inhibition” value stood at 65% and the Z score is on record as -9.74.

Take `CCC1([C@@](O)(C#CCN2CCCCCC2)c2ccccc2)CCCC1`: the “% Inhibition” value was -16% and the Z score is reported as 1.41.

In the case of `Cc1ccc(C)c(N/C(=N\OCc2ccc(Cl)cc2)c2nonc2N)c1`, the “% Inhibition” value was -1% and the Z score is on record as 0.28.

In the case of `COc1cccc(CN2C(=O)c3cc4ccc(OC)cc4n3C[C@@]2(C)C(=O)NC2CCCCCC2)c1`, the “% Inhibition” value is -12% and the Z score amounted to 1.58.

For the compound `CCc1cccc(C)c1NC(=O)Cn1cc(-c2ccccc2)c2ncn(CC)c(=O)c21`, the “% Inhibition” value is reported as 4% and the Z score is -0.57.

As to `Cc1ccccc1N1C(=O)CN(C(=O)C2COc3ccccc3O2)CC1C` (centres undefined), the “% Inhibition” value is recorded as -1% and the Z score was 0.18.

For `COCCCn1c(NS(=O)(=O)c2ccc3ccccc3c2)c(S(=O)(=O)c2ccc(C)cc2)c2nc3ccccc3nc21`, the “% Inhibition” value was 57% and the Z score is -8.33.

Take `O=C1CC(C(=O)N2CCCC2c2ccncc2)CN1c1ccccc1` (centres undefined): the “% Inhibition” value was -8% and the Z score is 1.05.

Consider `CN(Cc1ccc2cc(O)ccc2c1)C[C@H]1CCCCO1`, for which the “% Inhibition” value was 8% and the Z score is -0.87.

With `CCOc1cc(CNc2cc(C)ccc2C)cc(Br)c1OCC(=O)Nc1ccccc1`, the “% Inhibition” value is recorded as -2% and the Z score was 0.3.

In the case of `O=C1NC(=O)c2ccc3c4c(ccc1c24)C(=O)N(c1ccccc1)C3=O`, the “% Inhibition” value is 73% and the Z score turned out to be -8.98.

For `CS(=O)(=O)N1CCC(Nc2ncnc3cc(Cl)ccc23)CC1`, the “% Inhibition” value is 18% and the Z score is -2.07.

`CC[C@@H](COc1ccccc1)NC(=O)CC1CCNCC1`: the “% Inhibition” value is 9% and the Z score was determined as -1.66.

Take `O=C(CCc1ccccc1)N[C@H]1CC[C@H](Oc2ncc(F)cn2)CC1`: the “% Inhibition” value is recorded as -10% and the Z score was 1.77.

Turning to `Cc1nccc(NC(=O)N2C3CCC2CC(CCF)C3)n1` (centres undefined), the “% Inhibition” value is -5% and the Z score was found to be 0.79.

Consider `CCc1noc(CCNC(=O)Nc2cc(C)nn2C2CCCCC2)n1`, for which the “% Inhibition” value is -3% and the Z score is listed as 0.5.

Turning to `CCC(CC)N(Cc1ccc2c(c1)OCO2)C(=O)Cc1cccnc1`, the “% Inhibition” value is 23% and the Z score is recorded as -2.95.

For `Cc1cc(C)c2c(c1)N(C(=O)Cc1cnccc1C)CCO2`, the “% Inhibition” value is recorded as -7% and the Z score was determined as 0.88.

In the case of `Cc1ncsc1CCNC(=O)[C@H]1CCN(c2ccc(C(F)(F)F)cn2)C1`, the “% Inhibition” value is on record as -4% and the Z score came to 0.7.

Regarding `Cc1c(C)c2ccc(NC(=O)c3cc4ccccc4o3)cc2[nH]c1=O`, the “% Inhibition” value was found to be 93% and the Z score is listed as -7.22.

Regarding `CCC[C@H](NC1CCN(C(=O)OC)CC1)C1CC1`, the “% Inhibition” value amounted to 7% and the Z score is -0.96.

As for `CC(C)[C@H](NC(=O)Nc1cc(Cl)ccc1Cl)c1ncc[nH]1`, the “% Inhibition” value was -5% and the Z score was 0.62.

As to `Cc1cc(C)nc(-c2cccc(C(=O)NC[C@H]3CCOC3)c2)n1`, the “% Inhibition” value was -2% and the Z score worked out at 0.19.

In the case of `CC(C)n1ccnc1CN1CCC[C@@](O)(CNC(=O)N2CCCCC2)CC1`, the “% Inhibition” value is recorded as -5% and the Z score is listed as 0.65.

With `N#Cc1cccc(CN2Cc3nc[nH]c3C[C@H]2C(=O)NCc2ccco2)c1`, the “% Inhibition” value is -5% and the Z score was determined as 0.75.

On to `Cc1cccc(OCC(=O)Nc2cc(-c3noc(C)n3)sc2C)c1`, for which the “% Inhibition” value is given as -14% and the Z score was 2.32.

Take `CC1(C)C(CNC(=O)CCn2cc(C(N)=O)c(=O)[nH]c2=O)C1(C)C`: the “% Inhibition” value is on record as 19% and the Z score is -2.23.

Turning to `Nc1ccc(C2(c3ccc(N)cc3)c3ccccc3C(=O)c3ccccc32)cc1`, the “% Inhibition” value is recorded as 18% and the Z score was -2.61.

As for `O=C(N[C@@H](CN1CCCC1)c1ccccc1)N1CCC(c2ccn[nH]2)CC1`, the “% Inhibition” value was found to be 50% and the Z score is -8.21.

Consider `COC(=O)c1cc(OC)ccc1-c1cccc(C(=O)N2CCNC[C@@H]2C)c1`, for which the “% Inhibition” value was determined as -17% and the Z score is listed as 1.67.

In the case of `COc1ccc(-n2ncc3c(N)c4c(nc32)CCCC4=O)cc1`, the “% Inhibition” value is given as 56% and the Z score was -1.02.

Take `COc1cc(C(=O)Nc2[nH]c(=O)ncc2F)ccc1Cl`: the “% Inhibition” value stood at 76% and the Z score is -11.96.

In the case of `CC12CN(S(=O)(=O)c3ccc4c(c3)OCCO4)C3(C(=O)OCc4ccccc4)CC1CCC23C` (centres undefined), the “% Inhibition” value is listed as 70% and the Z score is -8.79.

Regarding `C[C@@H](CO)N(C)S(=O)(=O)[C@H]1C[C@@H]1c1ccc(Br)cc1`, the “% Inhibition” value is listed as 1% and the Z score is -0.19.

As to `CCc1ncnc(N2CC[C@H](Cc3nnn[nH]3)C2)c1F`, the “% Inhibition” value is -13% and the Z score is 1.77.

Regarding `O=C(CCOc1ccc(F)c(Cl)c1)NCc1cccnc1`, the “% Inhibition” value amounted to 15% and the Z score was -2.11.

For the compound `CCN1C(=O)c2ccccc2N2C(=O)CC[C@@]12C(=O)Nc1nccs1`, the “% Inhibition” value is 8% and the Z score stood at -0.95.

With `O=C(Nc1ccc(N2CCOCC2)cc1)[C@H]1CCN(c2cn[nH]c(=O)c2)C1`, the “% Inhibition” value is given as -14% and the Z score worked out at 1.91.

On to `NC(=NCCOc1ncc(Cl)cc1Cl)N1CCOCC1`, for which the “% Inhibition” value is listed as -11% and the Z score is reported as 1.79.

Regarding `CC(C(=O)Nc1ccc(Cl)cn1)N1CCCC(c2ccn[nH]2)C1` (centres undefined), the “% Inhibition” value was 5% and the Z score is on record as -0.83.

For the compound `CN(C)c1ccc(NC(=O)C2(N(Cc3ccccc3)C(=O)Cn3nnc4ccccc43)CCCC2)cc1`, the “% Inhibition” value is 5% and the Z score is listed as -0.62.

On to `Cc1ccc2c(C3=CCN(C(=O)c4cnc5[nH]c(=O)[nH]c(=O)c5c4)CC3)c[nH]c2c1`, for which the “% Inhibition” value amounted to 6% and the Z score is -1.15.

For the compound `CC(C)NC[C@H](O)Cn1c(-c2ccccc2)ccc1-c1ccccc1`, the “% Inhibition” value was 8% and the Z score is -1.24.

On to `N[C@H]1CCOc2ccc(Br)cc2C1=O`, for which the “% Inhibition” value is -8% and the Z score is 1.05.

As for `COc1cccc(S(=O)(=O)N2CCC(OCCOc3ccccc3)CC2)c1`, the “% Inhibition” value was determined as 53% and the Z score was -0.06.

For the compound `Cc1c2c(=O)n(-c3nc4ccccc4s3)n(CC(=O)Nc3ccc(F)cc3)c2cc(=O)n1CCCN1CCOCC1`, the “% Inhibition” value was -30% and the Z score was 3.47.
